Experimental data as given in the supplement of paper PMC6555819.

Legend:
Experiment in all cases: PBM binding z-score (relative to random genomic background probes); higher = stronger binding; sequences stand for … in GC…GCGATTGACAGCGTAGAATGAAGG
[1] = system: FXR:RXRa (NR concentration 270 nM, RXRa partner concentration 90 nM)
Method in brief: (§1)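 The probes on custom Agilent 4×180K protein-binding microarrays were double-stranded, with 34-nt variable regions bearing direct-repeat seeds, single-nucleotide variants, half-site ablations and random human genomic background sequences. Incubation lasted 1 h with ligand-free nuclear receptor dimers in PBS pH 7.4, 2% milk, 0.02% Triton X-100, 1 mM DTT, 0.2 mg/mL BSA and 0.4 mg/ml salmon testes DNA. Antibodies against each partner (one per run) detected bound dimers, and fluorescence scans were regression-normalized. Binding z-scores take the random background probes as reference.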

[2] = system: LXRa:RXRa (NR concentration 270 nM, RXRa partner concentration 90 nM)
Method in brief: as §1

[3] = system: LXRa homodimer (NR concentration 270 nM)
Method in brief: as §1

[4] = system: LXRb:RXRa (NR concentration 270 nM, RXRa partner concentration 90 nM)
Method in brief: as §1

[5] = system: LXRb homodimer (NR concentration 270 nM)
Method in brief: as §1

[6] = system: PPARa:RXRa (NR concentration 270 nM, RXRa partner concentration 90 nM)
Method in brief: as §1

[7] = system: PPARg:RXRa (NR concentration 180 nM, RXRa partner concentration 90 nM)
Method in brief: as §1

[8] = system: PPARg:RXRa 270nM:90nM, anti-RXR (NR concentration 270 nM, RXRa partner concentration 90 nM)
Method in brief: as §1

[9] = system: PPARg:RXRa 30nM:10nM, anti-RXR (NR concentration 30 nM, RXRa partner concentration 10 nM)
Method in brief: as §1

[10] = system: PPARg:RXRa 90nM:30nM, anti-RXR (NR concentration 90 nM, RXRa partner concentration 30 nM)
Method in brief: as §1

[11] = system: PPARg:RXRa DBDmut IVT, anti-RXR (DBD mutation: RXRa K156A/R161A, NR concentration 270 nM, RXRa partner concentration 90 nM)
Method in brief: as §1

[12] = system: PPARg:RXRa IVT, anti-PPARg (NR concentration 270 nM, RXRa partner concentration 90 nM)
Method in brief: as §1

[13] = system: PPARg DBDmut:RXRa IVT, anti-PPARg (DBD mutation: PPARg1 K132A/R137A, NR concentration 270 nM, RXRa partner concentration 90 nM)
Method in brief: as §1

[14] = system: PPARg DBDmut IVT, anti-PPARg (DBD mutation: PPARg1 K132A/R137A, NR concentration 270 nM)
Method in brief: as §1

[15] = system: PPARg homodimer (NR concentration 180 nM)
Method in brief: as §1

[16] = system: PXR:RXRa (NR concentration 270 nM, RXRa partner concentration 90 nM)
Method in brief: as §1

[17] = system: PXR homodimer (NR concentration 270 nM)
Method in brief: as §1

[18] = system: RARa:RXR (NR concentration 270 nM, RXRa partner concentration 90 nM)
Method in brief: as §1

[19] = system: RARa homodimer (NR concentration 270 nM)
Method in brief: as §1

[20] = system: RARb:RXRa (NR concentration 270 nM, RXRa partner concentration 90 nM)
Method in brief: as §1

Row | Sequence | PBM binding z-score [1] | PBM binding z-score [2] | PBM binding z-score [3] | PBM binding z-score [4] | PBM binding z-score [5] | PBM binding z-score [6] | PBM binding z-score [7] | PBM binding z-score [8] | PBM binding z-score [9] | PBM binding z-score [10] | PBM binding z-score [11] | PBM binding z-score [12] | PBM binding z-score [13] | PBM binding z-score [14] | PBM binding z-score [15] | PBM binding z-score [16] | PBM binding z-score [17] | PBM binding z-score [18] | PBM binding z-score [19] | PBM binding z-score [20]
1 | CCTTACGGGTCACTGCAGGTTATAGCATCGGAGT | 5.36 | 7.22 | 1.13 | 5.01 | 0.0222 | 4.88 | 3.68 | 4.35 | 1.16 | 3.15 | 3.51 | 3.76 | -0.541 | -0.0144 | 1.95 | 4.74 | 0.0878 | 4.05 | 0.239 | 3.97
2 | ACTTACGGGTCAACGAGGTTATATCACGCGTATA | 6.93 | 5.07 | 1.5 | 4.54 | 1.09 | 5.82 | 5.28 | 4.92 | 2.11 | 3.79 | 2.95 | 3.92 | 0.992 | 1.71 | 2.52 | 5.03 | 3.3 | 4.76 | 0.919 | 4.28
3 | TCATATAGGTAAACAGGTGAAAGTTCGTAAGTTA | 1.01 | 1.3 | 1.04 | 1.4 | -0.228 | 4.15 | 7.28 | 6.52 | 5.93 | 7.06 | 4.94 | 5.28 | 1.8 | 1.15 | 1.88 | 2.07 | 2.12 | 2.61 | 2.02 | 1.25
4 | CCTATTAGTTGACCATAATGGCAACCGAAGCTCG | 0.282 | 0.486 | 0.78 | 0.483 | 1.03 | 0.289 | 0.468 | -0.0519 | -0.187 | 0.0677 | 0.772 | 0.551 | 0.742 | 1.21 | 2 | 0.599 | 1.05 | 0.673 | 2.52 | 0.621
5 | TAGCCTAGGTCATGCGTGCCAGTATAGTGTCGGC | 4.03 | 3.31 | 0.471 | 1.75 | -0.0531 | 3.69 | 2.33 | 2.39 | 0.347 | 1.23 | 1.88 | 3.12 | 0.14 | 0.765 | 1.62 | 1.51 | -0.776 | 2.65 | -0.307 | 3.77
6 | TCAGACAGGTGAAGGTAACTCAGGTACGCAGTCG | 0.942 | 1.82 | -0.0918 | 1.2 | -0.116 | 1.34 | 0.719 | 2.37 | 3.89 | 2.98 | 2.78 | 1.13 | 0.341 | -0.339 | 0.564 | 0.641 | 0.447 | 0.878 | 0.775 | 1.18
7 | CCTATTACTTGACCATAAGGGCAACCGAAGCTCG | 1.19 | 0.716 | 0.834 | 1.06 | 1.31 | 0.711 | 0.8 | 0.339 | 0.281 | 0.247 | 0.621 | 0.836 | 0.25 | 1.09 | 1.41 | 0.749 | 1.2 | 1.05 | 2.03 | 1.61
8 | TAGCCTAGGTCATTCAGCGGCCAGTATAGAAAGC | 5.03 | 3.68 | 1.04 | 2.68 | 0.455 | 3.72 | 2.09 | 2.21 | 0.564 | 1.12 | 1.69 | 2.65 | 0.127 | -0.00854 | 2.11 | 1.94 | -0.494 | 3.02 | -0.474 | 3.92
9 | TCTTGTAGATCAATAGAGGTTAAGATAGTGCGCT | 1.04 | 3.81 | 0.813 | 1.97 | -0.0819 | 1.99 | 0.479 | 1.59 | 2.43 | 2.03 | 1.55 | 0.959 | 0.251 | 0.77 | 0.455 | 2.26 | -0.0224 | 2.09 | 0.236 | 0.832
10 | ATACCAATGTGATCGTGAGGTCGTTGATACTAAC | 1.13 | 0.684 | 0.704 | 0.894 | -0.063 | 0.905 | 0.346 | 0.198 | 0.123 | 0.295 | -0.174 | 0.568 | 0.648 | 1.38 | 0.242 | 2.06 | 1.23 | 1.39 | -0.115 | 0.569
11 | TCTGCGAGGTCAGTTGGTCAGCTAACGAGCTGCC | 4.64 | 3.16 | 0.00554 | 2.69 | 1.26 | 3.99 | 2.69 | 3.5 | 1.59 | 2.61 | 1.99 | 3.25 | 2.02 | 0.235 | 1 | 2.88 | 0.146 | 2.68 | -0.6 | 4.51
12 | CGAACTAGGTCAGGACAGGACAGTGAAGGATGAT | 1.85 | 0.936 | -0.238 | 0.443 | -0.587 | 3.13 | 5.98 | 5.1 | 2.35 | 4.11 | 7.58 | 7.47 | 1.64 | 0.603 | 0.819 | 1.25 | -0.213 | 0.766 | -0.133 | 3.44
13 | CAGCCTAGGTCAGGACCAGTATAGGAGGAACGTT | 1.48 | 0.848 | -0.0859 | 0.663 | -0.972 | 1.94 | 0.905 | 0.922 | -0.12 | 0.355 | 1.07 | 1.37 | -0.507 | -1.17 | 0.861 | 0.277 | -0.104 | 0.885 | 0.139 | 3.26
14 | GCTGCTAGGTCAACTGATGGTCAGCTCAAGCTCG | 4.04 | 3.02 | 0.195 | 2.03 | 0.0529 | 3.43 | 2.32 | 2.98 | 0.574 | 1.74 | 4.88 | 3.98 | -0.00259 | -0.768 | 2.12 | 1.66 | -0.637 | 2.9 | -0.413 | 4.23
15 | ATAGACAGGTGATGAAGGTAACTCAGGCTATCAT | -0.202 | -0.185 | -0.277 | -0.324 | 0.162 | -0.103 | 0.6 | 0.152 | 0.156 | -0.14 | -0.221 | 0.67 | 1.3 | 0.102 | 0.341 | -0.261 | 0.251 | -0.0358 | 0.641 | 0.316
16 | ATAATGAGGTTATTAAGATCAGGGAATTGCGGTC | 1.9 | 2.12 | 0.684 | 1.48 | 1.07 | 2.81 | 1.91 | 2.14 | 0.859 | 1.5 | 3.45 | 3.21 | 1.46 | 0.952 | 1.12 | 1.58 | 0.876 | 1.76 | 0.951 | 1.47
17 | CGTCCAAGGTCAAAGGTCAGTGAAGAGATGACGG | 8.56 | 7.07 | 3.31 | 6.61 | 1.67 | 7.33 | 10.8 | 8.93 | 8.26 | 9.54 | 4.23 | 5.97 | 1.75 | 2.79 | 4.7 | 7.11 | 1.9 | 8.77 | 2.78 | 6.02
18 | TCTTGTAGATCAAAGGTTAAGAAAGCCGAAGCCT | 1.74 | 1.97 | -0.166 | 2.14 | -0.146 | 4.65 | 8.31 | 8.09 | 9.09 | 8.69 | 2.11 | 3.55 | 0.0229 | 0.863 | 1.18 | 2.02 | -0.0145 | 3.24 | 0.581 | 1.85
19 | TCTTGTAGATCAACAGGAGGTTACGAAAGATCGA | 0.309 | 1.28 | 0.0638 | 0.991 | -0.0897 | 1.55 | 0.26 | 1.65 | 2.53 | 1.91 | 1.67 | 1.04 | 0.791 | 0.725 | 0.494 | 0.945 | 0.0297 | 1.38 | -0.191 | 0.551
